Publication PMC7862700, “An all-to-all approach to the identification of sequence-specific readers for epigenetic DNA modifications on cytosine”

Columns and labels:
Test in all cases: DAPPL (digital affinity profiling via proximity ligation, sequencing); 10 mM Tris-HCl pH 7.5, 50 mM NaCl, 1 mM DTT, 4% glycerol, room temperature, 30 min; GST-TFs on glutathione beads, 16-mer random dsDNA library, 0.1% formaldehyde crosslink after washing; high values mean tight binding
FEV = target: T1, FEV (Homo sapiens, UniProt Q99581 1-238); conditions: protein: recombinant; tags: N-terminal GST; dsDNA, one strand shown
T1 sequence: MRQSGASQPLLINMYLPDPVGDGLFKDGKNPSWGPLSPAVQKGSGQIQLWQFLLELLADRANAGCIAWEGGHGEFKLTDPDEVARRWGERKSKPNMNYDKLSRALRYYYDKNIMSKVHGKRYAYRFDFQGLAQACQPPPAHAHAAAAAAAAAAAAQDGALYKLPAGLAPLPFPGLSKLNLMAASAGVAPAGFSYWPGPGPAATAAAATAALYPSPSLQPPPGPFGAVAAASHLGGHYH
Procedure, shortened: (§1)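 Binding signal is defined as a hexamer's read frequency for one factor over its frequency for the tag-only sample. To obtain reads, GST-fused human transcription factors were expressed in yeast, captured on glutathione beads, barcoded with DNA and pooled with that sample. Pools met 200 nmole of a 16-mer random double-stranded DNA library in Tris/NaCl/DTT/glycerol buffer for 30 min at room temperature before washing, 0.1% formaldehyde crosslinking, proximity ligation (BsaI/T4 ligase, 1 h, 37 °C), PCR and Illumina NextSeq500 sequencing.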

ETV5 = ETV5 (Homo sapiens, UniProt P41161 1-510); conditions: protein: recombinant; tags: N-terminal GST; dsDNA, one strand shown
Chain of ETV5 (P41161 whole entry): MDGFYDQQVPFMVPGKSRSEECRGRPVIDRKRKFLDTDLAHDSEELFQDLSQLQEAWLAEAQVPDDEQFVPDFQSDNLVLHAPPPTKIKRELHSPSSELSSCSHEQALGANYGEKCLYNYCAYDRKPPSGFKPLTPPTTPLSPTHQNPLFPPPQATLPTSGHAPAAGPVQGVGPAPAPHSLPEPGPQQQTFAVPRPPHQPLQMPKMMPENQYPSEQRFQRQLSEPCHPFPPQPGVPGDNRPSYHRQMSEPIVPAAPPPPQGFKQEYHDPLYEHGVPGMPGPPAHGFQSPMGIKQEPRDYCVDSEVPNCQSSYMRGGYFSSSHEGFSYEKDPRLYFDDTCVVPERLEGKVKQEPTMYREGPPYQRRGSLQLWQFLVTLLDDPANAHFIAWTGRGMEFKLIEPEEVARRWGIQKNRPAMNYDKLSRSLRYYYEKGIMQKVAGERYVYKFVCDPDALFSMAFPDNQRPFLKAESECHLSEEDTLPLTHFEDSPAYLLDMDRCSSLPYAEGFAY
Procedure, shortened: as §1

HSF1 = HSF1 (Homo sapiens, UniProt Q00613 1-529); conditions: protein: recombinant; tags: N-terminal GST; chain copies: 3; dsDNA, one strand shown
Chain of HSF1 (Q00613 whole entry): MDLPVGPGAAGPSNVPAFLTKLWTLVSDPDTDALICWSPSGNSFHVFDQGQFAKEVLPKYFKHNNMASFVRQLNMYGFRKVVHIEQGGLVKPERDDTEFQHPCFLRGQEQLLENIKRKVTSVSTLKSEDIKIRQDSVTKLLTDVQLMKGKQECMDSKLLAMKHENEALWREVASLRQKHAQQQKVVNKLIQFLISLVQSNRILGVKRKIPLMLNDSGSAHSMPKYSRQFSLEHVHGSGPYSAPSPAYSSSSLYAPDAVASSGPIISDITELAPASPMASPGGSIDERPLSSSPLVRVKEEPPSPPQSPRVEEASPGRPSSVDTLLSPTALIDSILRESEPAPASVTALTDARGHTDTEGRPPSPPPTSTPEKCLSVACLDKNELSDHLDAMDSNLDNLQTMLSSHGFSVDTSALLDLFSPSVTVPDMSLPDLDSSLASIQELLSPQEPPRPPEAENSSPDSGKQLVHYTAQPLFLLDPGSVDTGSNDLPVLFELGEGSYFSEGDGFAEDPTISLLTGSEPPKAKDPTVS
Procedure, shortened: as §1

SPIC = target: T2, SPIC (Homo sapiens, UniProt Q8N5J4 1-248); conditions: protein: recombinant; tags: N-terminal GST; dsDNA, one strand shown
T2 sequence: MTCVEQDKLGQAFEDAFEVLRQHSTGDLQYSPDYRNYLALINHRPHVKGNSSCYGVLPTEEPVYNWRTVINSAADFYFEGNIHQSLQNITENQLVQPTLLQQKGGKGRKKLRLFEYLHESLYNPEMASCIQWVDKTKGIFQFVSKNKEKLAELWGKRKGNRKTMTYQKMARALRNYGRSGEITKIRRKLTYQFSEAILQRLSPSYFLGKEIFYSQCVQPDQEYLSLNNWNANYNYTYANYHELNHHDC
Procedure, shortened: as §1

ELF4 = ELF4 (Homo sapiens, UniProt Q99607 1-663); conditions: protein: recombinant; tags: N-terminal GST; dsDNA, one strand shown
Chain of ELF4 (Q99607 whole entry): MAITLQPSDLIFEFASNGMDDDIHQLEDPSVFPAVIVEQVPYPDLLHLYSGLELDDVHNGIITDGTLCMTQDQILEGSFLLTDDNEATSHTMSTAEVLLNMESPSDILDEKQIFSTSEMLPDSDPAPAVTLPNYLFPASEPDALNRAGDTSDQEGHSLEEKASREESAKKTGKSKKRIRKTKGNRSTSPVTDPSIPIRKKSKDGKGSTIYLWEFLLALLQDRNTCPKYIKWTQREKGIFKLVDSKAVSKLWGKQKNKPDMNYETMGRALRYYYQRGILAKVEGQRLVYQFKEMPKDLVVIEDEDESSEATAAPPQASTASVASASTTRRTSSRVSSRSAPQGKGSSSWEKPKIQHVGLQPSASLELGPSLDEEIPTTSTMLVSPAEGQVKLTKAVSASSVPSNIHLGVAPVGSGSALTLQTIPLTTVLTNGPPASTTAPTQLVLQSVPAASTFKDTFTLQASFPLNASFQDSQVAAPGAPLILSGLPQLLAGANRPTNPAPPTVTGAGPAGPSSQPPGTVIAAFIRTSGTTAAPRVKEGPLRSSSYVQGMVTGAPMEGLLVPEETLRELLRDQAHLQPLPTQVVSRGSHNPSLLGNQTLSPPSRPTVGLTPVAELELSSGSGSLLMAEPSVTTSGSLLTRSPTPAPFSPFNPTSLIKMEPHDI
Procedure, shortened: as §1

ELK4 = target: T3, ELK4 (Homo sapiens, UniProt P28324-2 1-405); conditions: protein: recombinant; tags: N-terminal GST; dsDNA, one strand shown
T3 sequence: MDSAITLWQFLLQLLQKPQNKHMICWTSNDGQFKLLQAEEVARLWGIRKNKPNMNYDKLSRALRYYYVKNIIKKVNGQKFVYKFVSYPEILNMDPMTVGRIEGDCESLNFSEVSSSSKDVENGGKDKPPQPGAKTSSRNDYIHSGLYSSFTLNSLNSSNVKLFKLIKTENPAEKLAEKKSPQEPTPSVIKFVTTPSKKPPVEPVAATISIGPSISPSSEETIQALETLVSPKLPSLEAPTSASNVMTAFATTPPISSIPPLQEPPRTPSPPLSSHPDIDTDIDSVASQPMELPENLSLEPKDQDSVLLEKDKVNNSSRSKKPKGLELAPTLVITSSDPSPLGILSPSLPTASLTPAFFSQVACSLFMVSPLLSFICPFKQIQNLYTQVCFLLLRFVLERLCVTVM
Procedure, shortened: as §1

ETV2 = target: T4, ETV2 (Homo sapiens, UniProt O00321 1-342); conditions: protein: recombinant; tags: N-terminal GST; dsDNA, one strand shown
T4 sequence: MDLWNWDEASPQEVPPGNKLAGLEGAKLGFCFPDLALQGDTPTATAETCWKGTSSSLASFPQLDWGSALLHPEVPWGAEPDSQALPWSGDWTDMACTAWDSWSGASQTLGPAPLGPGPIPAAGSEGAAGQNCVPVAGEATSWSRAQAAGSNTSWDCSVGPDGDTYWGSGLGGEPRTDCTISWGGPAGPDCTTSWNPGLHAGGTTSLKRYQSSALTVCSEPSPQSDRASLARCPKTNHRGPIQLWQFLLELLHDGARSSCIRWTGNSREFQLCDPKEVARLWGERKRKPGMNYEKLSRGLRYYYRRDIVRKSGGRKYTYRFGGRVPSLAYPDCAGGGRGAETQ
Procedure, shortened: as §1

ELF3 = target: T5, ELF3 (Homo sapiens, UniProt P78545 1-371); conditions: protein: recombinant; tags: N-terminal GST; dsDNA, one strand shown
T5 sequence: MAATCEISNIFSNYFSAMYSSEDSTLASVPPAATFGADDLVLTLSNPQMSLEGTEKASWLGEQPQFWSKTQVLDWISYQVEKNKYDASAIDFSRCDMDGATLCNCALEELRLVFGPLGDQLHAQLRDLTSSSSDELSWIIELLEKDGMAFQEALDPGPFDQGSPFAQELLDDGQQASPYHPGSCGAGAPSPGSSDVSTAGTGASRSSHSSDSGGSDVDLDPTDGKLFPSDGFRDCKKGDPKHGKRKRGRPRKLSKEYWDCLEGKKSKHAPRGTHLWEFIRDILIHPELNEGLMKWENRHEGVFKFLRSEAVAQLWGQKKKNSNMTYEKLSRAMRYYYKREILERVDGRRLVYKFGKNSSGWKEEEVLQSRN
Procedure, shortened: as §1

CRX = CRX (Homo sapiens, UniProt O43186 1-299); conditions: protein: recombinant; tags: N-terminal GST; dsDNA, one strand shown
Chain of CRX (O43186 whole entry): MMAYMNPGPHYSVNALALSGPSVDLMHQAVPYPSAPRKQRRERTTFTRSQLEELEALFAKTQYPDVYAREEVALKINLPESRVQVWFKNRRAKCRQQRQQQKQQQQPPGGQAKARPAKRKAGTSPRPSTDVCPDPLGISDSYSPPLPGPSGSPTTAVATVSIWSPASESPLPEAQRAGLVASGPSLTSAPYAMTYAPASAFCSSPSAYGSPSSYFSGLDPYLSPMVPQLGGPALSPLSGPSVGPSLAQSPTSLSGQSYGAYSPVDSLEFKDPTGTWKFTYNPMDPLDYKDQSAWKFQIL
Procedure, shortened: as §1

ETV1 = ETV1 (Homo sapiens, UniProt P50549 1-477); conditions: protein: recombinant; tags: N-terminal GST; dsDNA, one strand shown
Chain of ETV1 (P50549 whole entry): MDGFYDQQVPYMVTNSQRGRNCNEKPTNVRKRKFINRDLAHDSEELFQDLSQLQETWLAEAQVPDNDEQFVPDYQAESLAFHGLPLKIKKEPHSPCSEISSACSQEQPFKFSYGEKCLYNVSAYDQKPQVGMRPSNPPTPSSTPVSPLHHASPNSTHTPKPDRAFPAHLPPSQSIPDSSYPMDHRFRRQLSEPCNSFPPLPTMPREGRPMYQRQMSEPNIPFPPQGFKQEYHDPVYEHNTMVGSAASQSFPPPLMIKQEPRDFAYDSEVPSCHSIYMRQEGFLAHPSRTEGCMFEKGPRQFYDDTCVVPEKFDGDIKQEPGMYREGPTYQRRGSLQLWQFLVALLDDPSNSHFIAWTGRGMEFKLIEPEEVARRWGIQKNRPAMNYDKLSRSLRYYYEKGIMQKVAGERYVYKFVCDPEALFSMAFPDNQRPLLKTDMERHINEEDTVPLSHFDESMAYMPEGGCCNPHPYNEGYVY
Procedure, shortened: as §1

ERF = target: T6, ERF (Homo sapiens, UniProt P50548 1-548); conditions: protein: recombinant; tags: N-terminal GST; dsDNA, one strand shown
T6 sequence: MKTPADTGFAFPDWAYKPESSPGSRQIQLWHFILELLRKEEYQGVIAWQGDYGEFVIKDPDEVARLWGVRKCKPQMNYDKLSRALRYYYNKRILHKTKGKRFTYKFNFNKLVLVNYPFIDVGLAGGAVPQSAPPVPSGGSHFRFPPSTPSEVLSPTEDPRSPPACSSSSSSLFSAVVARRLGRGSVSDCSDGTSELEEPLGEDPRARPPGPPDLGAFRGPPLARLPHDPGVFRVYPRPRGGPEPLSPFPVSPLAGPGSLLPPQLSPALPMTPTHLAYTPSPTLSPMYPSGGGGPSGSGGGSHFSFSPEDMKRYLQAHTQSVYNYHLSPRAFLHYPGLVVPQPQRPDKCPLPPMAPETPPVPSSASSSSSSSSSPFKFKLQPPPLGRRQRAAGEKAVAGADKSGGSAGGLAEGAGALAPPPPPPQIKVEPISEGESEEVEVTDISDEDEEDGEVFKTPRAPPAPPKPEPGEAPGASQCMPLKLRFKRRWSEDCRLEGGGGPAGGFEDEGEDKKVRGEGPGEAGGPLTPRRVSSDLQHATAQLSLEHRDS
Procedure, shortened: as §1

ETV3L = target: T7, ETV3L (Homo sapiens, UniProt Q6ZN32 1-361); conditions: protein: recombinant; tags: N-terminal GST; dsDNA, one strand shown
T7 sequence: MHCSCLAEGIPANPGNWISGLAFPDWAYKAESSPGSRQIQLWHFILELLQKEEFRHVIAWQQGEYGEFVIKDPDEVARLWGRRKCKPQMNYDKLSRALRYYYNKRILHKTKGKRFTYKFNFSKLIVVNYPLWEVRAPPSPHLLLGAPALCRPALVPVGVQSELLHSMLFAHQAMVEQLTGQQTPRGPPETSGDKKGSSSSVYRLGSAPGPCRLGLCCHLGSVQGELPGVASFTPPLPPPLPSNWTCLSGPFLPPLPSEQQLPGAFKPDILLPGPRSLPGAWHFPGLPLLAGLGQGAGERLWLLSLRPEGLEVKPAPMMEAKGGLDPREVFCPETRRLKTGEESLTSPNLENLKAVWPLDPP
Procedure, shortened: as §1

ETS2 = target: T8, ETS2 (Homo sapiens, UniProt P15036 1-469); conditions: protein: recombinant; tags: N-terminal GST; dsDNA, one strand shown
T8 sequence: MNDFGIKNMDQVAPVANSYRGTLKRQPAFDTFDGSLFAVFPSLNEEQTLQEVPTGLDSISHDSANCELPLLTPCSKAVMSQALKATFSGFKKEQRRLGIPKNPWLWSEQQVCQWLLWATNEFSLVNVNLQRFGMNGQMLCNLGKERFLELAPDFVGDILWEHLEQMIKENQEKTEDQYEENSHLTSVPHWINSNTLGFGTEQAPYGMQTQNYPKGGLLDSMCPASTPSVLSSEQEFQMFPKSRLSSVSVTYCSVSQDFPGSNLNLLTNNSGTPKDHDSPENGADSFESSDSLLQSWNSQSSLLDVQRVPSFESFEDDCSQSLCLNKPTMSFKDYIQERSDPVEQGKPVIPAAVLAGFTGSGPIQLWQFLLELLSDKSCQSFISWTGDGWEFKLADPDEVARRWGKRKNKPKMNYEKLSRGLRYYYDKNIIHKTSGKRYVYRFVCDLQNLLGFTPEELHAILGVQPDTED
Procedure, shortened: as §1

SPDEF = target: T9, SPDEF (Homo sapiens, UniProt O95238 1-335); conditions: protein: recombinant; tags: N-terminal GST; dsDNA, one strand shown
T9 sequence: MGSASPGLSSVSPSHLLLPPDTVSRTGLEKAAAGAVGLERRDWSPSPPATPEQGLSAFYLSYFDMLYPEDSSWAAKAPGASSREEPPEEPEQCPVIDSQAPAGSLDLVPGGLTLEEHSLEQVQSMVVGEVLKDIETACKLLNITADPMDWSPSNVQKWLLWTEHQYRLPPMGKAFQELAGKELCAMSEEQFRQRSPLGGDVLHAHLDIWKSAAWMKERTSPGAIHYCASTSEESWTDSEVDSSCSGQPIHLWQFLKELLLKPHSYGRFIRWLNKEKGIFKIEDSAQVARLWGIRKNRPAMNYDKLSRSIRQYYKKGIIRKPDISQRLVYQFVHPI
Procedure, shortened: as §1

ETV7 = target: T10, ETV7 (Homo sapiens, UniProt Q9Y603 1-341); conditions: protein: recombinant; tags: N-terminal GST; dsDNA, one strand shown
T10 sequence: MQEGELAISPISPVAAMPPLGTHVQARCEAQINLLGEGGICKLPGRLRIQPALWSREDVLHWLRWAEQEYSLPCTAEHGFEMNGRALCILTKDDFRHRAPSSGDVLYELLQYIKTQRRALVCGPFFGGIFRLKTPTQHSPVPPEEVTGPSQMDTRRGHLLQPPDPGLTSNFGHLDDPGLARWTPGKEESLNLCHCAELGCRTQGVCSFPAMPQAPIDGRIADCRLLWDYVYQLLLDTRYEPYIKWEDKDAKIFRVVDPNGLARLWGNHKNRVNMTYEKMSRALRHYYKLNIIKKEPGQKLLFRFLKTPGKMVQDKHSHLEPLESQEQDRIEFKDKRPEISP
Procedure, shortened: as §1

ELF5 = target: T11, ELF5 (Homo sapiens, UniProt Q9UKW6-2 1-255); conditions: protein: recombinant; tags: N-terminal GST; dsDNA, one strand shown
T11 sequence: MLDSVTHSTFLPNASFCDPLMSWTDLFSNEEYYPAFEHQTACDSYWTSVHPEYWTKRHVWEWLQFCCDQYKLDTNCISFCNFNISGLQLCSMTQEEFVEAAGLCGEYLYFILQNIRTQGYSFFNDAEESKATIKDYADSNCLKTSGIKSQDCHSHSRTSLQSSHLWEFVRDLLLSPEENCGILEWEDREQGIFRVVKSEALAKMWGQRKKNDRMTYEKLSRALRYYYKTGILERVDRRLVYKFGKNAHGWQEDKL
Procedure, shortened: as §1

ETV3 = target: T12, ETV3 (Homo sapiens, UniProt P41162-2 1-143); conditions: protein: recombinant; tags: N-terminal GST; dsDNA, one strand shown
T12 sequence: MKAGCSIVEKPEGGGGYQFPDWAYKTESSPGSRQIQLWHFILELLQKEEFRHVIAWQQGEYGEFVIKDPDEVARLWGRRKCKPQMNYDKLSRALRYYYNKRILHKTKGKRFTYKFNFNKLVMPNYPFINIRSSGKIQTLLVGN
Procedure, shortened: as §1

ETV6 = ETV6 (Homo sapiens, UniProt P41212 1-452); conditions: protein: recombinant; tags: N-terminal GST; dsDNA, one strand shown
Chain of ETV6 (P41212 whole entry): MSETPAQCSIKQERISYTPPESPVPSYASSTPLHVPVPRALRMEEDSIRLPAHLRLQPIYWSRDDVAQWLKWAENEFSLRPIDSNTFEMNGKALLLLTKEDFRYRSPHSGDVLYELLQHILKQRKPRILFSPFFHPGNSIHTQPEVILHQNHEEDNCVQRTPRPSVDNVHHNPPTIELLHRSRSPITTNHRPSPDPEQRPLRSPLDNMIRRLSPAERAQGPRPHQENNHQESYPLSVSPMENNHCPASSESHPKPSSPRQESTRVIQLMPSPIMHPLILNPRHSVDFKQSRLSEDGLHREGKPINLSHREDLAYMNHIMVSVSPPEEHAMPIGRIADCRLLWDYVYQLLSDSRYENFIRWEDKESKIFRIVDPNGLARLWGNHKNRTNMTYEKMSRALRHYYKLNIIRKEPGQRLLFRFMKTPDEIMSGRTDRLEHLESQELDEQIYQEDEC
Procedure, shortened: as §1

## AATAGA
FEV
  binding signal: 1.07 fold enrichment (6-mer frequency, TF over GST control)
ETV5
  binding signal: 1.07 fold enrichment (6-mer frequency, TF over GST control)
HSF1
  binding signal: 1.34 fold enrichment (6-mer frequency, TF over GST control)
SPIC
  binding signal: 1.02 fold enrichment (6-mer frequency, TF over GST control)
ELF4
  binding signal: 1.07 fold enrichment (6-mer frequency, TF over GST control)
ELK4
  binding signal: 1.1 fold enrichment (6-mer frequency, TF over GST control)
ETV2
  binding signal: 1.13 fold enrichment (6-mer frequency, TF over GST control)
ELF3
  binding signal: 1.07 fold enrichment (6-mer frequency, TF over GST control)
CRX
  binding signal: 1.15 fold enrichment (6-mer frequency, TF over GST control)
ETV1
  binding signal: 1.07 fold enrichment (6-mer frequency, TF over GST control)
ERF
  binding signal: 1.19 fold enrichment (6-mer frequency, TF over GST control)
ETV3L
  binding signal: 1.16 fold enrichment (6-mer frequency, TF over GST control)
ETS2
  binding signal: 1.1 fold enrichment (6-mer frequency, TF over GST control)
SPDEF
  binding signal: 1.05 fold enrichment (6-mer frequency, TF over GST control)
ETV7
  binding signal: 1.17 fold enrichment (6-mer frequency, TF over GST control)
ELF5
  binding signal: 1.11 fold enrichment (6-mer frequency, TF over GST control)
ETV3
  binding signal: 1.09 fold enrichment (6-mer frequency, TF over GST control)
ETV6
  binding signal: 1.17 fold enrichment (6-mer frequency, TF over GST control)
